# Over roughly 9,900 sequences, “r (bound/input frequency ratio)” has its median near 0.7; the highest 2% begin near 6.5. Many of the other results were omitted from the sample, so the highest values are more common in it than they were.
# B1: ENSMUSG00000022095.184|Fam160b2 (ssRNA)
# RNA: GGGAGUUCUACAGUCCGACGAUCGCUUCGAUAUCCGCAUGCUACAGGCAUUACCUCACAACAGGCCUGCAGUUGUUGGCUUCCCUCCUGGGCAAGGAGGAGCAGGCCAGAGCCCCUUUUGCUUCCUUUUCCUGCCCAUGCCACCUCUCGAAGCCGGGCACAGGUUGCCAGGAGGUGACAUGAAAGAGGAGGAAACUCCAUGACCUCUACAUCCCCCGCAGUCCUCCCAGCGGGGGAGGACUUCUCUGCUGCUCCGAAGAACAUCAUGCACUCCUGUGUGUGUGUGUGAGUGUGUGUGUGUGUGCUCUUGCGGUCGCACUAGUGUGGAAUUCUCGGGUGUCAAGG
# B2: ENSMUSG00000022095.193|Fam160b2 (ssRNA)
# RNA: GGGAGUUCUACAGUCCGACGAUCGCUUCGAUAUCCGCAUGCUAGGAGCAGGCCAGAGCCCCUUUUGCUUCCUUUUCCUGCCCAUGCCACCUCUCGAAGCCGGGCACAGGUUGCCAGGAGGUGACAUGAAAGAGGAGGAAACUCCAUGACCUCUACAUCCCCCGCAGUCCUCCCAGCGGGGGAGGACUUCUCUGCUGCUCCGAAGAACAUCAUGCACUCCUGUGUGUGUGUGUGAGUGUGUGUGUGUGUGUGUGUGUGUGUGUGUGUGUAUGUGUGUGUAUAUGUGUGUGUGUGUGUGUAUGUGCUCUUGCGGUCGCACUAGUGUGGAAUUCUCGGGUGUCAAGG
# B3: ENSMUSG00000022095.194|Fam160b2 (ssRNA)
# RNA: GGGAGUUCUACAGUCCGACGAUCGCUUCGAUAUCCGCAUGCUAGGCCAGAGCCCCUUUUGCUUCCUUUUCCUGCCCAUGCCACCUCUCGAAGCCGGGCACAGGUUGCCAGGAGGUGACAUGAAAGAGGAGGAAACUCCAUGACCUCUACAUCCCCCGCAGUCCUCCCAGCGGGGGAGGACUUCUCUGCUGCUCCGAAGAACAUCAUGCACUCCUGUGUGUGUGUGUGAGUGUGUGUGUGUGUGUGUGUGUGUGUGUGUGUGUAUGUGUGUGUAUAUGUGUGUGUGUGUGUGUAUGUGUGUGUGCUCUUGCGGUCGCACUAGUGUGGAAUUCUCGGGUGUCAAGG
# B4: ENSMUSG00000022095.190|Fam160b2 (ssRNA)
# RNA: GGGAGUUCUACAGUCCGACGAUCGCUUCGAUAUCCGCAUGCUAUUCCCUCCUGGGCAAGGAGGAGCAGGCCAGAGCCCCUUUUGCUUCCUUUUCCUGCCCAUGCCACCUCUCGAAGCCGGGCACAGGUUGCCAGGAGGUGACAUGAAAGAGGAGGAAACUCCAUGACCUCUACAUCCCCCGCAGUCCUCCCAGCGGGGGAGGACUUCUCUGCUGCUCCGAAGAACAUCAUGCACUCCUGUGUGUGUGUGUGAGUGUGUGUGUGUGUGUGUGUGUGUGUGUGUGUGUAUGUGUGUGUAUAUGUGCUCUUGCGGUCGCACUAGUGUGGAAUUCUCGGGUGUCAAGG
# B5: ENSMUSG00000022095.186|Fam160b2 (ssRNA)
# RNA: GGGAGUUCUACAGUCCGACGAUCGCUUCGAUAUCCGCAUGCUACACAACAGGCCUGCAGUUGUUGGCUUCCCUCCUGGGCAAGGAGGAGCAGGCCAGAGCCCCUUUUGCUUCCUUUUCCUGCCCAUGCCACCUCUCGAAGCCGGGCACAGGUUGCCAGGAGGUGACAUGAAAGAGGAGGAAACUCCAUGACCUCUACAUCCCCCGCAGUCCUCCCAGCGGGGGAGGACUUCUCUGCUGCUCCGAAGAACAUCAUGCACUCCUGUGUGUGUGUGUGAGUGUGUGUGUGUGUGUGUGUGUGUGUGCUCUUGCGGUCGCACUAGUGUGGAAUUCUCGGGUGUCAAGG
# B6: ENSMUSG00000022095.185|Fam160b2 (ssRNA)
# RNA: GGGAGUUCUACAGUCCGACGAUCGCUUCGAUAUCCGCAUGCUAUUACCUCACAACAGGCCUGCAGUUGUUGGCUUCCCUCCUGGGCAAGGAGGAGCAGGCCAGAGCCCCUUUUGCUUCCUUUUCCUGCCCAUGCCACCUCUCGAAGCCGGGCACAGGUUGCCAGGAGGUGACAUGAAAGAGGAGGAAACUCCAUGACCUCUACAUCCCCCGCAGUCCUCCCAGCGGGGGAGGACUUCUCUGCUGCUCCGAAGAACAUCAUGCACUCCUGUGUGUGUGUGUGAGUGUGUGUGUGUGUGUGUGUGCUCUUGCGGUCGCACUAGUGUGGAAUUCUCGGGUGUCAAGG
# B7: ENSMUSG00000022095.192|Fam160b2 (ssRNA)
# RNA: GGGAGUUCUACAGUCCGACGAUCGCUUCGAUAUCCGCAUGCUACAAGGAGGAGCAGGCCAGAGCCCCUUUUGCUUCCUUUUCCUGCCCAUGCCACCUCUCGAAGCCGGGCACAGGUUGCCAGGAGGUGACAUGAAAGAGGAGGAAACUCCAUGACCUCUACAUCCCCCGCAGUCCUCCCAGCGGGGGAGGACUUCUCUGCUGCUCCGAAGAACAUCAUGCACUCCUGUGUGUGUGUGUGAGUGUGUGUGUGUGUGUGUGUGUGUGUGUGUGUGUAUGUGUGUGUAUAUGUGUGUGUGUGUGUGCUCUUGCGGUCGCACUAGUGUGGAAUUCUCGGGUGUCAAGG
# B8: ENSMUSG00000022095.184|Fam160b2|231:244;246:260 (ssRNA)
# RNA: GGGAGUUCUACAGUCCGACGAUCGCUUCGAUAUCCGCAUGCUACAGGCAUUACCUCACAACAGGCCUGCAGUUGUUGGCUUCCCUCCUGGGCAAGGAGGAGCAGGCCAGAGCCCCUUUUGCUUCCUUUUCCUGCCCAUGCCACCUCUCGAAGCCGGGCACAGGUUGCCAGGAGGUGACAUGAAAGAGGAGGAAACUCCAUGACCUCUACAUCCCCCGCAGUCCUCCCAGCGGGGGAGGACUUCUCUGCUGCUCCGAAGAACAUCAUGCACUCCACACACACACACACACACACACACACACACCUCUUGCGGUCGCACUAGUGUGGAAUUCUCGGGUGUCAAGG
# B9: ENSMUSG00000022095.186|Fam160b2|219:232;234:260 (ssRNA)
# RNA: GGGAGUUCUACAGUCCGACGAUCGCUUCGAUAUCCGCAUGCUACACAACAGGCCUGCAGUUGUUGGCUUCCCUCCUGGGCAAGGAGGAGCAGGCCAGAGCCCCUUUUGCUUCCUUUUCCUGCCCAUGCCACCUCUCGAAGCCGGGCACAGGUUGCCAGGAGGUGACAUGAAAGAGGAGGAAACUCCAUGACCUCUACAUCCCCCGCAGUCCUCCCAGCGGGGGAGGACUUCUCUGCUGCUCCGAAGAACAUCAUGCACUCCACACACACACACACACACACACACACACACACACACACACACCUCUUGCGGUCGCACUAGUGUGGAAUUCUCGGGUGUCAAGG
# Biological target: TDP-43 (Homo sapiens, UniProt Q13148 1-414)
# Sequence (Q13148 whole entry): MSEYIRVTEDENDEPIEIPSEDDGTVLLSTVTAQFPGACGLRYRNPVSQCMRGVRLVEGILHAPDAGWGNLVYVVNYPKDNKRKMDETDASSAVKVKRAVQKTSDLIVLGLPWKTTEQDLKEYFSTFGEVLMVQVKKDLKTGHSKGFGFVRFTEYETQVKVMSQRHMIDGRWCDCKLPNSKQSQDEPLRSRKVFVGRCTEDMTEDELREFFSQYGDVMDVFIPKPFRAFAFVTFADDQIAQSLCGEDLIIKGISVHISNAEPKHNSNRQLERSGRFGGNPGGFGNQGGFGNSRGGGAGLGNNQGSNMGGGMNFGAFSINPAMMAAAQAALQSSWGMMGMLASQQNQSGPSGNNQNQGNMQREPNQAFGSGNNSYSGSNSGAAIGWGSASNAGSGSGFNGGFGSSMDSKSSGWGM
# Assay: RNA Bind-n-Seq with designed 260-mer pool; 25 mM Tris-HCl, 150 mM KCl, 3 mM MgCl2, BSA (printed 500 mg/mL), 20 units/mL SUPERase IN; pH not stated; 500 nM RNA pool, 1 h, 4 C; TDP-43 5, 50, 500 nM; high values mean tight binding
# Conditions: protein: recombinant; tags: SBP (GST cleaved off with PreScission; pGEX-GST-SBP)
# Method in brief: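 The incubation lasted 1 h at 4 °C and used 500 nM of an in vitro-transcribed 260-nt 3′ UTR oligo pool with recombinant SBP-tagged TDP-43 at 5, 50 or 500 nM immobilized on streptavidin beads. It took place in 25 mM Tris-HCl, 150 mM KCl, 3 mM MgCl2, BSA and SUPERase IN. Bound RNA was washed, eluted with biotin, converted to cDNA, PCR-amplified and sequenced to give R, each oligo's normalized abundance in the bound sample divided by that in input. Two independent protein batches provided the duplicates.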
row,Binder,binding signal
1,B1,3.46 R (bound/input frequency ratio)
2,B2,8.43 R (bound/input frequency ratio)
3,B3,7.48 R (bound/input frequency ratio)
4,B4,7.2 R (bound/input frequency ratio)
5,B5,6.14 R (bound/input frequency ratio)
6,B6,4.85 R (bound/input frequency ratio)
7,B7,8.2 R (bound/input frequency ratio)
8,B8,3.13 R (bound/input frequency ratio)
9,B9,2.91 R (bound/input frequency ratio)

# Source: paper PMC12864922, “TDP-43 directly inhibits mRNA accumulation in neurites through modulation of mRNA stability”
